# Measurements as given in the supplement of paper PMC10849652.
# About 8,800 targets were measured; listed, in parts, are those with a hit and a random draw of the rest. About 0.5% of all pairs of compound and target were hits.
# What was measured:
# Assay in all cases: log2 fold change, soluble protein after heating vs DMSO (PISA); higher = thermal stabilisation; K562 lysate, 10 uM; active = over 0.2 and 3.5 SD of the protein, either way, in both replicates (recomputed)
# [1] = compound: C#Cc1cccc(Nc2ncnc3cc(OCCOC)c(OCCOC)cc23)c1 [erlotinib]
# Procedure, shortened: (§1)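 The values are log-two fold changes in thermal stability compared with solvent controls and come from duplicates. They were obtained by TMTpro 16plex LC-MS/MS, with channel sums equalised, on the supernatant after 21,000xg for 90 min. That supernatant came from crude K562 extract at 1 mg/mL protein treated with 10 μM compound for 30 min, heated for 3 min across 48°C-58°C, pooled and brought to 0.5% NP-40 at 4°C.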
# [2] = compound: C/C(=N\NC(=O)C1=CC(=CC=C1)S(=O)(=O)N2CCOCC2)/C3=C(C=CC(=C3)Cl)O
# Procedure, shortened: as §1
# [3] = compound: C1=CC(=CC=C1C2=NC3=C(N2)C=C(C=C3)C(=O)N)OC4=CC=C(C=C4)Cl
# Procedure, shortened: as §1
# [4] = compound: C1=CC2=C(C=CC(=C2)/C=C\3/C(=O)NC(=NCC4=CC=CS4)S3)N=C1
# Procedure, shortened: as §1
# [5] = compound: C1=CC2=NC=CN=C2C=C1/C=C/3\C(=O)NC(=O)S3
# Procedure, shortened: as §1
# [6] = compound: C1=CC=C(C=C1)C2=NC(=C(N2)C3=CC=NC=C3)C4=CC(=C(C=C4)Cl)O
# Procedure, shortened: as §1
# [7] = compound: C1=CC=C2C(=C1)C3=NNC4=CC=CC(=C43)C2=O
# Procedure, shortened: as §1
# [8] = compound: C1CCN(C1)C(=O)NC2=CC=CC(=C2)NC3=NC=C(C(=N3)NCCC4=CN=CN4)Br
# Procedure, shortened: as §1
# [9] = compound: C1CN(CCC1(CC2=CC=C(C=C2)Cl)N)C3=NC=NC4=C3C=CN4
# Procedure, shortened: as §1
# [10] = compound: C1COCCN1CCN2C3=CC=CC=C3N=C2NC(=O)C4=CC(=CC=C4)[N+](=O)[O-] [IRAK-1-4 Inhibitor I]
# Procedure, shortened: as §1
# [11] = compound: C=CC(=O)N1CCC[C@@H](n2nc(-c3ccc(Oc4ccccc4)cc3)c3c(N)ncnc32)C1 [ibrutinib]
# Procedure, shortened: as §1
# [12] = compound: CC(=O)c1cnc2ccc(-c3cc(Cl)c(O)c(Cl)c3)nc2c1N[C@H]1CC[C@H](CN(C)C)CC1
# Procedure, shortened: as §1
# [13] = compound: CC(C)(C)Cn1c(N)nc2ccc(-c3[nH]c(C(C)(C)C)nc3-c3ccc(F)cc3)nc21 [ralimetinib]
# Procedure, shortened: as §1
# [14] = compound: CC(C)(O)CC(=O)NCCn1ccc2ncnc(Nc3ccc(Oc4cccc(C(F)(F)F)c4)c(Cl)c3)c21
# Procedure, shortened: as §1
# [15] = compound: CC(C)C1=C2N=C(C=C(N2N=C1)NCC3=CC=CC=C3)NCCCCCCN
# Procedure, shortened: as §1
# [16] = compound: CC1=C(C(CC(=O)N1)C2=CC=C(C=C2)C(F)(F)F)C(=O)NC3=C(C=C4C(=C3)C=NN4)F
# Procedure, shortened: as §1
# [17] = compound: CC1=C(C2=C(C=C1)C(=O)C3=CC=CC=C3N2CCCN)C
# Procedure, shortened: as §1
# [18] = compound: CC1=C(C=C(C=C1)NC(=O)C2=CC(=CC=C2)C(C)(C)C#N)NC3=CC4=C(C=C3)N=CN(C4=O)C
# Procedure, shortened: as §1
# [19] = compound: CC1=C(C=C(C=C1)NC(=O)C2=CC(=CC=C2)N(C)C)NC(=O)C3=CC=C(C=C3)O
# Procedure, shortened: as §1
# [20] = compound: CC1=CC=C(C=C1)SC2=C3C=C(SC3=CN=C2)C(=O)N
# Procedure, shortened: as §1
# Sequence of UniProt Q2VIQ3 (Q2VIQ3 whole entry, looked up): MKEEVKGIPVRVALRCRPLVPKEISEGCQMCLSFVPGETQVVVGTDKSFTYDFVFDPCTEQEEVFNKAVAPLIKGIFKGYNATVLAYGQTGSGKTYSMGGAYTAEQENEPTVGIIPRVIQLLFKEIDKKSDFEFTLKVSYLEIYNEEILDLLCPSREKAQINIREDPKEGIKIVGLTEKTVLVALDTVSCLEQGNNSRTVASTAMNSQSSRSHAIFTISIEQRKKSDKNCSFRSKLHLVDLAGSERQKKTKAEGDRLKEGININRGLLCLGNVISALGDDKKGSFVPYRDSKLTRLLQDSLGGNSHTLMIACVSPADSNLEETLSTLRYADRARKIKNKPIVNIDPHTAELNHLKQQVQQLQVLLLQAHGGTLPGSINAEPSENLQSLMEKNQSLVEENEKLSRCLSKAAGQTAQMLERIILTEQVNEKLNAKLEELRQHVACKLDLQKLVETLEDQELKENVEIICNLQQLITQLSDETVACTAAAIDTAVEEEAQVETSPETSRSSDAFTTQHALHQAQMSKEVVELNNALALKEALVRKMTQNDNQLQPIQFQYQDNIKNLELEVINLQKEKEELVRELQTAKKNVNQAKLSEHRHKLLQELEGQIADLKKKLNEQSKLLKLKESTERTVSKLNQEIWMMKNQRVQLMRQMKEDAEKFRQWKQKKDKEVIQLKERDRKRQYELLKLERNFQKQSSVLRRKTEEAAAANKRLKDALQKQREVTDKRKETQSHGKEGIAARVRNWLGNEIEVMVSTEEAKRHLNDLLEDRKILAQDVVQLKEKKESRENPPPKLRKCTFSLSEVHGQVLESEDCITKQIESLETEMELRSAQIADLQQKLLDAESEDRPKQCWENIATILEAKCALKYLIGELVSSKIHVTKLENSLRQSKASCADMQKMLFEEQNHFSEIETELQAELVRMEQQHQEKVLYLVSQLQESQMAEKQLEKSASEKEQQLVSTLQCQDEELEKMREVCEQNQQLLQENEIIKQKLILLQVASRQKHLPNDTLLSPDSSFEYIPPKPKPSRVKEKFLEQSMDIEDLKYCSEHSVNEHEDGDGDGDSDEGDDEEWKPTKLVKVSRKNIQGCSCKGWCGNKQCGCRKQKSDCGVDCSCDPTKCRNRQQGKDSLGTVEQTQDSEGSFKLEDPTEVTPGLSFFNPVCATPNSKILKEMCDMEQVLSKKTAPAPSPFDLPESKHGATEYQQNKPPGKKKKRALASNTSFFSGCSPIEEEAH
# Sequence of UniProt O95202 (O95202 whole entry, looked up): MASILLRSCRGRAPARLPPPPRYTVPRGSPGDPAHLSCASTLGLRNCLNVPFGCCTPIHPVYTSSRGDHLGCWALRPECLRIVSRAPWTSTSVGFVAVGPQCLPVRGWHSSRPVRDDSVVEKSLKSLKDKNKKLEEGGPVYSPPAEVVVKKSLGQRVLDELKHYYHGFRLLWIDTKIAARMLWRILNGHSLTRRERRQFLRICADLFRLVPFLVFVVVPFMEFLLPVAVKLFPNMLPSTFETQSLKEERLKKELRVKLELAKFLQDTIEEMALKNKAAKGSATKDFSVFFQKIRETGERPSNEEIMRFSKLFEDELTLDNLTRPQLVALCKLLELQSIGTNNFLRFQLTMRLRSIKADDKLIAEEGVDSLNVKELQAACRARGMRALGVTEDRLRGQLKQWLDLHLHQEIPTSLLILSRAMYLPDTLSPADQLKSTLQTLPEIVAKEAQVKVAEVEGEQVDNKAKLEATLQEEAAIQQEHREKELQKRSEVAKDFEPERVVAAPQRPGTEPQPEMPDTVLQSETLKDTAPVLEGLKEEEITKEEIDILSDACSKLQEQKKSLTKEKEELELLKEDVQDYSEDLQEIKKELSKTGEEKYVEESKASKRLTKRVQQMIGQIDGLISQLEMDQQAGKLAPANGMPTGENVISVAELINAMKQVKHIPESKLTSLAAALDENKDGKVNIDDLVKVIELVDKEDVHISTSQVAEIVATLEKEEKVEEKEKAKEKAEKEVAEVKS
# Sequence of UniProt Q8IWC1 (Q8IWC1 whole entry, looked up): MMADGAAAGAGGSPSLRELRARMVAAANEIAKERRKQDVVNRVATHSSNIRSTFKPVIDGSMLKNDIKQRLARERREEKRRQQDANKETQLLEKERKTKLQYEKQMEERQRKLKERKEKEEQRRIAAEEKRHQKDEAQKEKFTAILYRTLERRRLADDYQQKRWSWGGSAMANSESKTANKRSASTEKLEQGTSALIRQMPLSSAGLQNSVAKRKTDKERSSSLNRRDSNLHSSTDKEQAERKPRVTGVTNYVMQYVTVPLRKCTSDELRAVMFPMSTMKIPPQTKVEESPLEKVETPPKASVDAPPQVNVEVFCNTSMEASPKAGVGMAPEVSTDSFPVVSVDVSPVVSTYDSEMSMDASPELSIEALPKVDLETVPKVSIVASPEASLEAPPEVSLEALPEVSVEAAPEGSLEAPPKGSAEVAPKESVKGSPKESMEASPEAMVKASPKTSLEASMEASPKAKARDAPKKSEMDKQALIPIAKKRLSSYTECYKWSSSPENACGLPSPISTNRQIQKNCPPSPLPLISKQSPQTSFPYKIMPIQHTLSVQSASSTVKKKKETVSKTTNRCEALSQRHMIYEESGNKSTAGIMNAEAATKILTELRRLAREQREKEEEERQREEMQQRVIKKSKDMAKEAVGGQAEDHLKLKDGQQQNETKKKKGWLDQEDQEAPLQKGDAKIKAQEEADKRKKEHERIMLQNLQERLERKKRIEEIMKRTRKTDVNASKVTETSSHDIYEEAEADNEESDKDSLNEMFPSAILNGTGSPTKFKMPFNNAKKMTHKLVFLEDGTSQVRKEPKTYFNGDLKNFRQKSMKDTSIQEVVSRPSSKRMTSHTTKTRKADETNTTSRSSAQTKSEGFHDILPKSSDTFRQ
# Sequence of UniProt Q07866 (Q07866 whole entry, looked up): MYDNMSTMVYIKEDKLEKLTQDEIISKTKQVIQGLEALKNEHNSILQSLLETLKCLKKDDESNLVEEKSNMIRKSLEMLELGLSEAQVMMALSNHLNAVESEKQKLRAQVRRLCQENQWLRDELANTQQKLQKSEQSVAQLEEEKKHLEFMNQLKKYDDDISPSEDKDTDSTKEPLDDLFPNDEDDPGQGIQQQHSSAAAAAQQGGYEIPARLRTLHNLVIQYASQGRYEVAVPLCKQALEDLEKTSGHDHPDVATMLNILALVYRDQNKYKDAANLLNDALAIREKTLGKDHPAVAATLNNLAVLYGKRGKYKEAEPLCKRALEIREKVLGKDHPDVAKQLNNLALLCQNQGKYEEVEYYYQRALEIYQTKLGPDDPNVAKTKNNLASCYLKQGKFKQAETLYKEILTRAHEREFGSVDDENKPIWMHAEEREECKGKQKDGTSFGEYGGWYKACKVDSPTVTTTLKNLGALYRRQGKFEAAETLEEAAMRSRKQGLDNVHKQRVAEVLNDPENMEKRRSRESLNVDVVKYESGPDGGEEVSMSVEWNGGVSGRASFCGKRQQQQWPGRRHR
# Sequence of UniProt Q9UBU8 (Q9UBU8 whole entry, looked up): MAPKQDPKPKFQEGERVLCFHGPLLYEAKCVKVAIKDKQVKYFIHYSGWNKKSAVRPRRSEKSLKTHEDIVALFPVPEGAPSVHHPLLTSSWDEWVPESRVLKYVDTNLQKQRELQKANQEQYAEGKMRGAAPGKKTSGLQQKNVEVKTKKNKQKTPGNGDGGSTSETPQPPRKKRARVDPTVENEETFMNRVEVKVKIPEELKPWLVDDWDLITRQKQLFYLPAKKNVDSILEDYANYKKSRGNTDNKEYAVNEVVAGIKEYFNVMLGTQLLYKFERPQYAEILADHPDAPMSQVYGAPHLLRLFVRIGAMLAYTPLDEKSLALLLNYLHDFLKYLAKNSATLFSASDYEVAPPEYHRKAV
# Sequence of UniProt P45985 (P45985 whole entry, looked up): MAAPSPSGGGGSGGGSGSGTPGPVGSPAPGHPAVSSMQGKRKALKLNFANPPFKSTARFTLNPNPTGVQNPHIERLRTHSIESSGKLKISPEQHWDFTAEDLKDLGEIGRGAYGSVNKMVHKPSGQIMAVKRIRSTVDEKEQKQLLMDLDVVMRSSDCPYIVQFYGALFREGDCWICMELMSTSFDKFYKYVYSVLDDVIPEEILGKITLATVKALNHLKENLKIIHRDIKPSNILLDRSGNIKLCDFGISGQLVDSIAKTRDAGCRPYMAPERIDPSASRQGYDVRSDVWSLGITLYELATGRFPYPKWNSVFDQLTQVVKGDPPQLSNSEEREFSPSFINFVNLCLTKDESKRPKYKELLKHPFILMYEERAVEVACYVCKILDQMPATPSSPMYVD
# Sequence of UniProt Q9Y4K4 (Q9Y4K4 whole entry, looked up): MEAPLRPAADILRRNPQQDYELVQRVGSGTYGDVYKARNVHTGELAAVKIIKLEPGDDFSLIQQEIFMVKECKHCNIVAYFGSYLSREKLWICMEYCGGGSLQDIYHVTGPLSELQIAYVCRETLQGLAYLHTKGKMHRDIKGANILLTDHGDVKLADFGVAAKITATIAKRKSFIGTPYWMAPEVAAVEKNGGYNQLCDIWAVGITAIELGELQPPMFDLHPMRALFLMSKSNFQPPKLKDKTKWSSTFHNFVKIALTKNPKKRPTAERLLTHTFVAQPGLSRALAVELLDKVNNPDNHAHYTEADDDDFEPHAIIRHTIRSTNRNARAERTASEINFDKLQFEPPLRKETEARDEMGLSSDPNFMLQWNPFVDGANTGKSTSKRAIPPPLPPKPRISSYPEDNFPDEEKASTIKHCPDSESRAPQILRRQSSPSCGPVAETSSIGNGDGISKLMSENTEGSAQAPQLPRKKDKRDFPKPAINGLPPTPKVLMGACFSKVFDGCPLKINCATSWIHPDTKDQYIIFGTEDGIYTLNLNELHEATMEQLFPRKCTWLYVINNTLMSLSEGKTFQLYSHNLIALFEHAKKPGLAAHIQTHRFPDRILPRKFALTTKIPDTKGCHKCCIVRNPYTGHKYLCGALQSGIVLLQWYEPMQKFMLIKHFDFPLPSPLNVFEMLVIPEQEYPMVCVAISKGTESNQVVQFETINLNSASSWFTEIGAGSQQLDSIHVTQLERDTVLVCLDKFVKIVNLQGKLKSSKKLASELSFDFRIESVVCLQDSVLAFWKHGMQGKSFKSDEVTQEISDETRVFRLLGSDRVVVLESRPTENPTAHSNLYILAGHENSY
Target,log2 fold change [1],log2 fold change [2],log2 fold change [3],log2 fold change [4],log2 fold change [5],log2 fold change [6],log2 fold change [7],log2 fold change [8],log2 fold change [9],log2 fold change [10],log2 fold change [11],log2 fold change [12],log2 fold change [13],log2 fold change [14],log2 fold change [15],log2 fold change [16],log2 fold change [17],log2 fold change [18],log2 fold change [19],log2 fold change [20]
MAP2K4 isoform 2 (UniProt P45985),0.035 (inactive),-0.069 (inactive),-0.035 (inactive),-0.003 (inactive),-0.001 (inactive),0.06 (inactive),0.283 (inactive),0.039 (inactive),-0.058 (inactive),0.048 (inactive),0.051 (inactive),0.316 (inactive),-0.029 (inactive),-0.015 (inactive),0.042 (inactive),-0.008 (inactive),0.006 (inactive),-0.055 (inactive),0.033 (inactive),-0.045 (inactive)
MORF4L1 isoform 2 (UniProt Q9UBU8),0.028 (inactive),0.06 (inactive),0.046 (inactive),-0.027 (inactive),-0.032 (inactive),-0.005 (inactive),0.017 (inactive),-0.04 (inactive),-0.01 (inactive),0.013 (inactive),-0.038 (inactive),-0.012 (inactive),0.011 (inactive),-0.062 (inactive),0.019 (inactive),-0.034 (inactive),-0.089 (inactive),0.01 (inactive),0.003 (inactive),0.021 (inactive)
KIF4B (UniProt Q2VIQ3),-0.018 (inactive),-0.035 (inactive),-0.017 (inactive),0.032 (inactive),-0.005 (inactive),0.034 (inactive),0.004 (inactive),-0.003 (inactive),-0.027 (inactive),-0.061 (inactive),0.027 (inactive),0.005 (inactive),0.004 (inactive),-0.03 (inactive),0.013 (inactive),0.04 (inactive),-0.018 (inactive),0.01 (inactive),0.002 (inactive),-0.036 (inactive)
MAP7D3 (UniProt Q8IWC1),0.069 (inactive),0.053 (inactive),0.281 (inactive),0.052 (inactive),-0.023 (inactive),-0.025 (inactive),0.044 (inactive),-0.034 (inactive),-0.012 (inactive),-0.017 (inactive),-0.073 (inactive),0.005 (inactive),0.023 (inactive),-0.019 (inactive),-0.22 (inactive),0.035 (inactive),0.009 (inactive),0.046 (inactive),0.087 (inactive),-0.039 (inactive)
LETM1 (UniProt O95202),-0.012 (inactive),0.061 (inactive),-0.157 (inactive),0.012 (inactive),0.014 (inactive),0.01 (inactive),0.044 (inactive),-0.006 (inactive),0.02 (inactive),-0.013 (inactive),-0.006 (inactive),-0.001 (inactive),0.007 (inactive),0.002 (inactive),0.045 (inactive),-0.026 (inactive),0.026 (inactive),0.036 (inactive),0 (inactive),0.037 (inactive)
MED13L (UniProt Q71F56),0.048 (inactive),-0.049 (inactive),0.03 (inactive),0.024 (inactive),0.034 (inactive),-0.014 (inactive),-0.035 (inactive),0.024 (inactive),0.013 (inactive),0.061 (inactive),0.047 (inactive),-0.036 (inactive),0.014 (inactive),-0.016 (inactive),0.005 (inactive),-0.027 (inactive),-0.036 (inactive),0.007 (inactive),0.015 (inactive),-0.035 (inactive)
MRPL35 (UniProt Q9NZE8),-0.005 (inactive),-0.237 (inactive),-0.025 (inactive),0.296 (active),0.012 (inactive),-0.011 (inactive),-0.133 (inactive),,,-0.041 (inactive),-0.019 (inactive),-0.014 (inactive),0.041 (inactive),0.047 (inactive),0.013 (inactive),-0.012 (inactive),-0.108 (inactive),-0.032 (inactive),0.032 (inactive),0.01 (inactive)
MAP4K5 (UniProt Q9Y4K4),0.032 (inactive),-0.169 (inactive),-0.025 (inactive),-0.019 (inactive),-0.002 (inactive),0.039 (inactive),,0.089 (inactive),-0.04 (inactive),-0.001 (inactive),0.029 (inactive),0.108 (inactive),0.039 (inactive),0.002 (inactive),0.098 (inactive),-0.003 (inactive),0.009 (inactive),0 (inactive),0.021 (inactive),0.025 (inactive)
KLC1 isoform 6 (UniProt Q07866),-0.02 (inactive),-0.023 (inactive),0.002 (inactive),0 (inactive),-0.033 (inactive),0.002 (inactive),-0.007 (inactive),-0.027 (inactive),-0.01 (inactive),0.011 (inactive),-0.022 (inactive),-0.012 (inactive),0.019 (inactive),0.005 (inactive),0.002 (inactive),-0.01 (inactive),0.012 (inactive),0.028 (inactive),-0.002 (inactive),-0.017 (inactive)
